Measurements published in PubChem BioAssay (Tox21).
Results filed as inconclusive are left out. The source made the active and inactive calls. Unless noted, calls follow the shape of the dose curve; as a rule, active = well fitted curve in the direction sought with a large enough effect in the repeat runs; inconclusive = weak or mixed curves; inactive = no such curve, though single readings can be large; an effect the other way counts as inactive or inconclusive.

How the values were obtained:
[1] = qHTS assay for small molecule agonists of the p53 signaling pathway (AID 651631; calls by dose curve; also: nearly all actives have a fitted effect of over 15% in size)
In short: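 Agonist mode screen using a stably integrated beta-lactamase gene under p53 response elements in HCT-116 cells. Compound exposure lasts 16 h at 37 °C; fluorescence intensity is measured following 2 h FRET substrate loading.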

[2] = qHTS assay for small molecule agonists of the p53 signaling pathway - cell viability (AID 651633; calls by dose curve;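 also: p53RE-bla HCT reporter cells with a stable beta-lactamase p53 reporter; series mostly up to about 83 µM; nearly all actives have a fitted effect of over 30% in size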)
In short: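 p53RE-bla cells, seeded at 4,000 per well and rested 5 h at 37 C/5% CO2, received compounds in DMSO for 16 h at 37 C. CellTiter-Glo was then added, and luminescence was read after 30 min at room temperature to gauge cytotoxicity.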

[3] = qHTS assay for small molecules that induce genotoxicity in human embryonic kidney cells expressing luciferase-tagged ATAD5 - cell viability (AID 651634; calls by dose curve; also: nearly all actives have a fitted effect of over 25% in size)
In short: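 HEK293T cells carrying luciferase-tagged ATAD5, 2,000 cells/well, exposed to compound for 15.5 hr at 37C. Viability read as live-cell protease activity by CellTiter-Fluor fluorescence after 30 min at 37C.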

[4] = qHTS assay for small molecule disruptors of the mitochondrial membrane potential - cell viability (AID 720634; calls by dose curve;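 also: human HepG2 liver cancer cells; series mostly up to about 83 µM; nearly all actives have a fitted effect of over 20% in size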)
In short: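 HepG2 cells, 2,000 per well, attached overnight, then treated 1 hr at 37 C, 5% CO2. Viability read as ATP by CellTiter-Glo luminescence after 30 min at room temperature. Read in the same wells as the m-MPI membrane-potential dye assay.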

[5] = qHTS assay for small molecule disruptors of the mitochondrial membrane potential (AID 720635)
In short: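 HepG2 cells (2,000/well) attached overnight at 37C, then took compound for 1 hr at 37C, 5% CO2. Mito-MPS dye was added for 30 min; fluorescence was read at 490/535 nm (monomers) and 540/590 nm (aggregates).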

[6] = qHTS assay to test for compound auto fluorescence at 590 nm (red) in HepG2 cells (AID 720674)
In short: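 Compound auto-fluorescence is scored relative to Rose Bengal sodium, measured at 540/590 nm in live HepG2 cultures after 1 hr compound contact (37 C, 5% CO2).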

[7] = qHTS assay to test for compound auto fluorescence at 535 nm (green) in HepG2 cells (AID 720675)
[8] = qHTS assay to test for compound auto fluorescence at 460 nm (blue) in HEK293 cells (AID 720678)
In short: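 Triamterene serves as the blue fluorophore standard. Compound signal at 405/460 nm is read in HEK293 wells (2,000 cells, 10% dialyzed FBS) after overnight treatment at 37C.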

[9] = qHTS assay to test for compound auto fluorescence at 590 nm (red) in HEK293 cells (AID 720679)
In short: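 We plated HEK293 cells in 10% dialyzed FBS medium, let them adhere for 4-5 hr, then added 23 nL compound. Overnight at 37C and 5% CO2 preceded fluorescence measurement at 540/590nm.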

[10] = qHTS assay to test for compound auto fluorescence at 535 nm (green) in HEK293 cells (AID 720680)
[11] = qHTS assay to test for compound auto fluorescence at 460 nm (blue) in HEK293 cell free culture (AID 720681)
In short: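 Test compounds were pinned into cell-free culture medium (DMEM with 10% FBS) and fluorescence was read directly at Ex/Em 405/460 nm. Signals were expressed as fluorescence equivalents of triamterene, with DMSO vehicle as control.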

[12] = qHTS assay to test for compound auto fluorescence at 535 nm (green) in HEK293 cell free culture (AID 720682)
In short: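 No cells present: wells hold DMEM supplemented with 10% FBS, into which compound or vehicle is pinned. Green emission is then recorded (485 nm excitation, 535 nm emission) and scaled to fluorescein.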

[13] = qHTS assay to test for compound auto fluorescence at 590 nm (red) in HEK293 cell free culture (AID 720683)
In short: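 Tox21 10K library compounds were pinned into cell-free DMEM with 10% FBS and fluorescence was read at excitation 540 nm. Activity is expressed as Rose Bengal sodium equivalency.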

[14] = qHTS assay to test for compound auto fluorescence at 590 nm (red) in HepG2 cell free culture (AID 720684)
In short: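 Red fluorescence (540 nm excitation, 590 nm emission) was measured after compound transfer into cell-free MEM supplemented with 10% FBS. Values are equivalencies against Rose Bengal sodium.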

[15] = qHTS assay to test for compound auto fluorescence at 460 nm (blue) in HepG2 cell free culture (AID 720685)
In short: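 Compound (23 nL) or DMSO pinned into cell-free MEM with 10% FBS; blue fluorescence read at 405/460 nm excitation/emission, expressed as auto-fluorescence equivalency to triamterene.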

[16] = target: Glucocorticoid receptor (Homo sapiens) (UniProt P04150); assay: qHTS assay to identify small molecule agonists of the glucocorticoid receptor (GR) signaling pathway (AID 720691; active = well fitted activation curve with a large enough effect in the signal ratio in the repeat runs, not every such curve was filed as active; the % refers to the signal ratio)
Sequence of Glucocorticoid receptor (Homo sapiens) (P04150 whole entry, looked up): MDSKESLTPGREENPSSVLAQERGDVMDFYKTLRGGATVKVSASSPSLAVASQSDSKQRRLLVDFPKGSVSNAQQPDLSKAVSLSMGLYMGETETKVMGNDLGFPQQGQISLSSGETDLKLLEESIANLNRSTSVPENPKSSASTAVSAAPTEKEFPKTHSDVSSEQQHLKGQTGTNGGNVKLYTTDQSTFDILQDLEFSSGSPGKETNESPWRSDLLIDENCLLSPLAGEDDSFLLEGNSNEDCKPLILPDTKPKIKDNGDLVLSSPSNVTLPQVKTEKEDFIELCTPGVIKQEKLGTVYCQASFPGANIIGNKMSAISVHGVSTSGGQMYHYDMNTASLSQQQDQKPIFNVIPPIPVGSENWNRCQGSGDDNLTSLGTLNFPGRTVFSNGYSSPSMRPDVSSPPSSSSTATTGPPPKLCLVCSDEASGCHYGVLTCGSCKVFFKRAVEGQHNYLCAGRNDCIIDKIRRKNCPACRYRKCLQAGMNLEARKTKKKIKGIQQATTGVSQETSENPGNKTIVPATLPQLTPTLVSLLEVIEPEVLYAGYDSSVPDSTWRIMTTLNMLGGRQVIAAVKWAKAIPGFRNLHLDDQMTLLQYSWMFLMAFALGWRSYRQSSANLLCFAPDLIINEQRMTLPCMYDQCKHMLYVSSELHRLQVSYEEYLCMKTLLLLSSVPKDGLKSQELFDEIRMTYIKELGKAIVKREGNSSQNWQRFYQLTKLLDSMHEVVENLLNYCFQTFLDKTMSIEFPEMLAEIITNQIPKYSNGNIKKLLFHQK
In short: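 GR-bla HeLa cells carrying a GRE-driven beta-lactamase reporter, exposed to compounds for 18 h at 37 C. Reporter activation read as fluorescence after 2 h with LiveBLAzer B/G FRET substrate at room temperature.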

[17] = target: Glucocorticoid receptor (Homo sapiens) (UniProt P04150); assay: qHTS assay to identify small molecule antagonists of the glucocorticoid receptor (GR) signaling pathway (AID 720692; active = well fitted inhibition curve with a large enough effect in the signal ratio in the repeat runs, not every such curve was filed as active; the % refers to the signal ratio)
In short: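 GR-bla HeLa cells carrying a GRE-driven beta-lactamase reporter received compound after 4 h plating, then dexamethasone (5 nM final). After 18 h at 37C, the FRET substrate was loaded for 2 h at room temperature and fluorescence read.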

[18] = qHTS assay to test for compound auto fluorescence at 535 nm (green) in HepG2 cell free culture (AID 720686)
[19] = qHTS assay to test for compound auto fluorescence at 460 nm (blue) in HepG2 cells (AID 720687)
In short: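 Cells (2,000/well in MEM with 10% FBS) attached overnight at 37 C, then were exposed to compound or DMSO for 1 hr at 37 C, 5% CO2. Fluorescence read at Ex/Em 405/460 nm, expressed as triamterene-equivalent signal.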

[20] = qHTS assay for small molecules that induce genotoxicity in human embryonic kidney cells expressing luciferase-tagged ATAD5 (AID 651632); also: nearly all actives have a fitted effect of over 15% in size
In short: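 HEK293T cells carrying luciferase-tagged ATAD5 were given compound or DMSO vehicle and incubated 16 hr at 37C, 5% CO2. Luciferase activity was read after 30 min at room temperature with Amplite; a rise signals genotoxic stress.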

Measured: Potency

c1ccc2[nH]ccc2c1
not listed: [18] | [19] | [20]
inactive: all other assays above

O=C(C1CCCCC1)N1CC(=O)N2CCc3ccccc3C2C1 (stereo not given)
not listed: [1] | [2] | [20]
inactive: all other assays above

O=C(O)CS
not listed: [1] | [18] | [19]
inactive: all other assays above

NC(N)=O
not listed: [1] | [16] | [17] | [18]
inactive: all other assays above

CCC1(c2ccccc2)C(=O)NCNC1=O
not listed: [3] | [18] | [19] | [20]
inactive: all other assays above

Cc1ccc(C)c(OCCCC(C)(C)C(=O)O)c1
not listed: [1] | [2] | [16] | [17] | [19] | [20]
inactive: all other assays above

Cc1ccccc1C(OCCN(C)C)c1ccccc1 (stereo not given)
not listed: [1] | [5] | [17] | [19] | [20]
inactive: all other assays above

O=C(O)CCC(=O)O
not listed: [1] | [16] | [17] | [18]
inactive: all other assays above

O=S(=O)(O)c1ccc2cc(O)ccc2c1
not listed: [18] | [19] | [20]
inactive: all other assays above

CC(=O)OCC(COC(C)=O)OC(C)=O
not listed: [1] | [18]
inactive: all other assays above

Cc1ccc(S(=O)(=O)NC(=O)NN2CCCCCC2)cc1
not listed: [1] | [19]
inactive: all other assays above

CC1(C)[C@@H]2CC[C@@]1(C)C(=O)C2
not listed: [18] | [20]
inactive: all other assays above

NS(=O)(=O)c1cc(C(=O)O)c(NCc2ccco2)cc1Cl
not listed: [1] | [2] | [5] | [16] | [17] | [18] | [20]
inactive: all other assays above

O=C(c1ccccc1)C(O)c1ccccc1 (stereo not given)
not listed: [1] | [4] | [5] | [18] | [19]
inactive: all other assays above

O=C1NC(=O)c2ccccc21
not listed: [1] | [16] | [17] | [19] | [20]
inactive: all other assays above

O=C(O)CCCCC(=O)O
not listed: [3] | [4] | [5] | [18] | [19] | [20]
inactive: all other assays above

COc1ccc2[nH]cc(CCNC(C)=O)c2c1
not listed: [18] | [19] | [20]
inactive: all other assays above

CC(=O)NS(=O)(=O)c1ccc(N)cc1
not listed: [18] | [19] | [20]
inactive: all other assays above
